Activity calls are given as the source filed them. Rule for the calls: active = hit-call score of the fitted dose curve at least 0.9, where 1 is the maximum; inactive = score below 0.9.

A short description of the assay: CEETOX_H295R_OHPROG: CeeTox H295R High-throughput Steroidogenesis Assay for OH-Progesterone (OHPROG) (AID 2283435). The conditions noted are these: actives raise or lower the signal. As to the method:
CEETOX_H295R is a cell-based, multiplexed-readout assay that uses H295R, a human adrenal gland cell line, with measurements taken at 48 hours after chemical dosing in a 96-well plate.CEETOX_H295R_OHPROG is one of 23 assay component(s) measured or calculated from the CEETOX_H295R assay. It is designed to make measurements of hormone induction, a form of inducible reporter, as detected with absorbance signals by HPLC-MS-MS technology.Data from the assay component CEETOX_H295R_OHPROG was analyzed into 1 assay endpoint. This assay endpoint, CEETOX_H295R_OHPROG, was analyzed with bidirectional fitting relative to DMSO as the negative control and baseline of activity. Using a type of inducible reporter, gain or loss-of-signal activity using HPLC-MS-MS was used to understand synthesis of 17alpha-hydroxyprogesterone in H295R cell line at 48hr of chemical exposure. To generalize the intended target to other relatable targets, this assay endpoint is annotated to the steroid hormone intended target family, where the subfamily is progestagens.
Cell culture and media preparation procedures were conducted in accordance with OECD Test No. 456 guidelines, with minor modifications. H295R cells (ATCC CRL-2128) were expanded for 5 passages and frozen in batches in liquid nitrogen. Prior to the steroidogenesis assay, H295R cells were thawed and passed at least 4 times. The maximum passage was 10. Cells were maintained in a 1:1 mixture of DMEM/F12 supplemented with 5ml/L ITS+ Premix (BD Bioscience) and 12.5 ml/L Nu-Serum (BD Bioscience). After seeding cells into 96-well plates at 50-60% confluency, cells were allowed to adhere overnight. Prior to chemical testing, culture medium was replaced with 175 uL medium containing 10 uM forskolin to stimulate steroidogenesis for 48 hours. Following prestimulation, forskolin medium was replaced with medium containing test chemical solubilized in DMSO (ensuring a final concentration of 0.1% DMSO). Test chemicals were incubated for 48 hours, then the medium was removed and split into 2 vials containing approximately 75uL each, and stored at -80 C prior to hormone analysis. For steroid quantification, media samples were shipped to OpAns, LLC (Durham, NC) on dry ice, and samples were thawed to room temperature prior to liquid-liquid extraction. Steroid hormones were extracted from media samples using methyl tertbutyl ether (MTBE). An extra derivatization with dansyl chloride was included for estrogen (estrone and estradiol) detection only. Steroid hormones were separated by HPLC, eluted using a reverse phase C18 gradient with electrospray positive ionization, followed by quantification by tandem mass spectrometry (MS/MS). Data were acquired on a MassHunter Workstation Acquisition version B03.01 (Agilent Technologies, Inc.) and processed using MassHunter Quantitative Analysis for QQQ. Accuracy was determined for each hormone analyte from 3 standards to determine upper and lower limits of quantification (ULOQ and LLOQ, respectively) using a 7-point standard curve. Precision and accuracy of the extraction and quantification methods were calculated as the percent relative standard deviation (%RSD) of the spiked standards and percent spiked standard recovered, respectively. […] Test medium was removed following chemical exposure, and cell viability was evaluated in the same wells by MTT. MTT procedures were as follows: after removal of test medium, 500 uL of 0.5 mg/ml of 3-[4,5-dimethylthiazol-2-y]2,5-diphenyltetrazoliumbromide solution was added to the cells. Following a 4-hour incubation at 37 C and 5% CO2 to allow formazan-crystal formation, the MTT solution was removed and blue formazan salt crystals were solubilized using 500uL anhydrous isopropanol with shaking for 20 minutes. Absorbance was read at 570 and 650nm using a Packard Fusion microplate reader. Background correction of absorbance units was used to determine percent change relative to controls. […]
As to `CCOP(=S)(OCC)Oc1ccc2c(C)c(Cl)c(=O)oc2c1`, the AC50 (in general, the concentration giving half of the maximal activity seen) is 1.67 µM (active).
`CCOP(=S)(OCC)Oc1ccc([N+](=O)[O-])cc1`: the AC50 is 0.39 µM (active).
With `COc1ccc(C(=CC(=O)N2CCOCC2)c2ccc(Cl)cc2)cc1OC`, the molecule was classed as inactive.
On to `CN(C)NC(=O)CCC(=O)O`, for which the molecule was called inactive.
In the case of `CSc1nnc(C(C)(C)C)c(=O)n1N`, the molecule was called inactive.
Consider `CC(C1CC1)C(O)(Cn1cncn1)c1ccc(Cl)cc1` (stereo not given), for which the AC50 is 3.21 µM (active).
In the case of `Nc1nc(N)nc(NC2CC2)n1`, the molecule was classed as inactive.
As to `C[Si](Cn1cncn1)(c1ccc(F)cc1)c1ccc(F)cc1`, the molecule was classed as inactive.
The same measure, in the same setting: the value for `CCNc1nc(Cl)nc(NC(C)(C)C#N)n1` was “inactive”; that for `CCOC(=O)COc1cc(-c2nn(C)c(OC(F)F)c2Cl)c(F)cc1Cl` was “inactive”.
As for `CCOP(=S)(OCC)Oc1cc(C)nc(C(C)C)n1`, the AC50 is 6.6 µM (active).
`CNc1cnn(-c2cccc(C(F)(F)F)c2)c(=O)c1Cl`: the outcome was inactive.
On the same count and under the same terms, to `O=C(O)c1cc(Oc2ccc(C(F)(F)F)cc2Cl)ccc1[N+](=O)[O-]` belongs “inactive”; to `CNC(=O)ON=C(C)SC`, “inactive”.
Still for that read-out and setting: the value for `CCCSP(=O)(OCC)Oc1ccc(Br)cc1Cl` (stereo not given) was “inactive”; that for `CCCSP(=O)(OCC)SCCC` was “inactive”.
On the same count and under the same terms, to `CNC(=O)ON=C(SC)C(=O)N(C)C` belongs “inactive”; to `CCCCN(CC)c1c([N+](=O)[O-])cc(C(F)(F)F)cc1[N+](=O)[O-]`, “inactive”; to `CSc1nc(NC(C)C)nc(NC(C)C)n1`, “inactive”.
As to `FC(F)C(F)(F)OCC(Cn1cncn1)c1ccc(Cl)cc1Cl` (stereo not given), the molecule was called inactive.
For `CCCOCC(=Nc1ccc(Cl)cc1C(F)(F)F)n1ccnc1`, the AC50 is 0.147 µM (active).
Regarding `CC1(C(=O)Nc2ccc(O)c(Cl)c2Cl)CCCCC1`, the AC50 is 9.28 µM (active).
With `C#CCC1=C(C)C(OC(=O)C2C(C=C(C)C)C2(C)C)CC1=O` (stereo not given), the result was inactive.
Consider `CN(C)C(=O)Nc1cccc(C(F)(F)F)c1`, for which the AC50 is 52.6 µM (active).
Consider `CNC(=O)Oc1cccc2c1OC(C)(C)O2`, for which the half-maximal activity concentration (AC50) was 30.9 µM (active).
Regarding `CCc1cccc(C)c1N(C(=O)CCl)C(C)COC` (stereo not given), the molecule was called inactive.
Turning to `CCC(=O)Nc1ccc(Cl)c(Cl)c1`, the AC50 is 3.97 µM (active).
The same measure, in the same setting: the value for `C#CC(C)(C)NC(=O)c1cc(Cl)cc(Cl)c1` was 23.7 µM (active).
For `CC(COc1ccc(Oc2ccccc2)cc1)Oc1ccccn1` (stereo not given), the molecule was called inactive.
In the case of `COP(=O)(NC(C)=O)SC` (stereo not given), the molecule was classed as inactive.

Source of the values: PubChem BioAssay (EPA / NIEHS).
